According to PubChem BioAssay (NCATS):
Inconclusive results are not listed. The source made the active and inactive calls. Unless noted, the call rests on the fitted dose curve; in most records, active means well fitted curve in either direction with a large enough effect (not every such curve was filed as active); inconclusive means small, poorly fitted or top-dose-only effect, or another doubt; inactive means flat fitted curve, though single readings scatter.

Experiments:
[1] = biological target: Lysosomal acid glucosylceramidase (Homo sapiens) (UniProt P04062); assay: Glucocerebrosidase-p2 (AID 348; in the data active means potency below about 10 µM; further: potency means the concentration at half of the fitted maximal effect); conditions: purified GBA, blue fluorogenic substrate, 40 min
Lysosomal acid glucosylceramidase (Homo sapiens), sequence (P04062 whole entry, looked up): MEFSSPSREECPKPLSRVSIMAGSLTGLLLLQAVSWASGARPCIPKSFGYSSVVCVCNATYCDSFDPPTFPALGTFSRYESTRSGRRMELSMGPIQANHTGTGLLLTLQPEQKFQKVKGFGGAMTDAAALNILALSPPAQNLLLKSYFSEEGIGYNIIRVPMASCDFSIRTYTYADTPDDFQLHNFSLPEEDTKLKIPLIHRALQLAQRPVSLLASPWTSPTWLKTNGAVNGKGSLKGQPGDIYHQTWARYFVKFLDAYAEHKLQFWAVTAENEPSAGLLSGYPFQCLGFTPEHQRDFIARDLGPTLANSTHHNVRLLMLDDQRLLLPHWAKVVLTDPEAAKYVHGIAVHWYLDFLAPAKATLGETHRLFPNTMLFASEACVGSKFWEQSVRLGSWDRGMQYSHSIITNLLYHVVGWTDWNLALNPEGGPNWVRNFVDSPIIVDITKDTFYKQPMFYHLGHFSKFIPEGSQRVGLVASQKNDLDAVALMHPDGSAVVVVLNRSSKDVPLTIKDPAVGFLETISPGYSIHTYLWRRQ
In short: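 Compounds titrated from 0.6 nM upwards against 0.2 nM enzyme in pH 5.9 citric acid/KH2PO4, taurocholate, tween-20; blue fluorogenic substrate 80 uM, 40 min room temperature, stopped and read Ex 365/Em 440 for AC50.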

[2] = AP1 Signaling Pathway (AID 357); conditions: ME-180 AP-1-bla reporter, EGF-induced, beta-lactamase ratio, 5 h; at 7.69 µM (top of the series) unless noted;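 further: ME-180 reporter cells stimulated with EGF at its EC50 level; on the % scale 0 is the no-effect control and ±100 the full control effect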
In short: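 Beta-lactamase reporter under AP-1 response element, ME-180 background. Stimulus: EC50 EGF. Compound exposure 5 h, 37 °C. Detection: CCF4, 2.5 h RT, 460/530 nm. Values: AC50 from titration.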

[3] = biological target: Cytochrome P450 1A2 (Homo sapiens) (UniProt P05177); assay: p450-cyp1a2 (AID 410; calls by dose curve; further: potency means the concentration at half of the fitted maximal effect;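 on activity change, negative = inhibition: -100% = full effect of reference inhibitor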); conditions: recombinant CYP1A2, luciferin-ME demethylation, luminescence; series mostly up to 57 µM
Cytochrome P450 1A2 (Homo sapiens), sequence (P05177 whole entry, looked up): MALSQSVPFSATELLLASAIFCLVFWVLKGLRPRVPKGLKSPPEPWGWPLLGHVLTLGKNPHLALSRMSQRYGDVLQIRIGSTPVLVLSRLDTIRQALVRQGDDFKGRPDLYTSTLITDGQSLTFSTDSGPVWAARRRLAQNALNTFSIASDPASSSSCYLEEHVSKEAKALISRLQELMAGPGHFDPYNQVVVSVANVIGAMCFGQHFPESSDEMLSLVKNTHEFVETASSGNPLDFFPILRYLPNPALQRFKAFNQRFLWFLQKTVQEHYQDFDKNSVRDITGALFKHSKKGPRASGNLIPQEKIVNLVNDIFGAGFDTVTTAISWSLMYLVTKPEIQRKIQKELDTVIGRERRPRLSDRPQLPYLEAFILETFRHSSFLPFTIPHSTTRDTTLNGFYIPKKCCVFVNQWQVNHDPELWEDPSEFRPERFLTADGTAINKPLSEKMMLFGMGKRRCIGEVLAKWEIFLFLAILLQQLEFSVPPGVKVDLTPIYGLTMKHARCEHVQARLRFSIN
In short: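 Luminescent readout of luciferin formed from Luciferin-ME by human CYP1A2; data normalized against complete inhibition by 57 uM furafylline. Enzyme 20nM, substrate 100uM at Km, 100mM KPO4 buffer, 60 min reaction at room temperature.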

[4] = NFAT Signaling Pathway (AID 444); conditions: Jurkat NFAT-bla M1, carbachol, beta-lactamase ratio, 5 h; at 7.69 µM (top of the series) unless noted;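 further: carbachol stimulus at about its EC50 of 1 µM final; on the % scale 0 is the no-effect control and ±100 the full control effect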
In short: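 Read-out: CCF4 FRET ratio (460 nm/530 nm) after 1 h RT dye loading, used for %activity and AC50 from titration series. Cells: Jurkat NFAT-β-lactamase/M1 line, treated with compound plus 1 uM carbachol for 5 h, 37 °C.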

[5] = Stat Signaling Pathway (AID 446); conditions: ME-180 SIE beta-lactamase reporter, IL-6 stimulated, 5 h; at 7.69 µM (top of the series) unless noted;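 further: ME-180 cervical cancer cells given 40 pM IL-6 alongside compound; SIE-controlled beta-lactamase reporter measured as 460/530 nm FRET emission ratio; on the % scale 0 is the no-effect control and ±100 the full control effect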
In short: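 IL-6/STAT signaling read in ME-180 cells via an SIE beta-lactamase reporter. Stimulus was 40 pM IL-6 (its AC50) for 5 hrs, so both activation and inhibition register.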

[6] = biological target: Glucocorticoid receptor (Homo sapiens) (UniProt P04150); assay: GR-EFC Redistribution (AID 451; calls by dose curve; further: potency means the concentration at half of the fitted maximal effect); conditions: CHO-K1 GR-EFC translocation, beta-gal luminescence, 2 h
Glucocorticoid receptor (Homo sapiens), sequence (P04150 whole entry, looked up, the tested form may be a part): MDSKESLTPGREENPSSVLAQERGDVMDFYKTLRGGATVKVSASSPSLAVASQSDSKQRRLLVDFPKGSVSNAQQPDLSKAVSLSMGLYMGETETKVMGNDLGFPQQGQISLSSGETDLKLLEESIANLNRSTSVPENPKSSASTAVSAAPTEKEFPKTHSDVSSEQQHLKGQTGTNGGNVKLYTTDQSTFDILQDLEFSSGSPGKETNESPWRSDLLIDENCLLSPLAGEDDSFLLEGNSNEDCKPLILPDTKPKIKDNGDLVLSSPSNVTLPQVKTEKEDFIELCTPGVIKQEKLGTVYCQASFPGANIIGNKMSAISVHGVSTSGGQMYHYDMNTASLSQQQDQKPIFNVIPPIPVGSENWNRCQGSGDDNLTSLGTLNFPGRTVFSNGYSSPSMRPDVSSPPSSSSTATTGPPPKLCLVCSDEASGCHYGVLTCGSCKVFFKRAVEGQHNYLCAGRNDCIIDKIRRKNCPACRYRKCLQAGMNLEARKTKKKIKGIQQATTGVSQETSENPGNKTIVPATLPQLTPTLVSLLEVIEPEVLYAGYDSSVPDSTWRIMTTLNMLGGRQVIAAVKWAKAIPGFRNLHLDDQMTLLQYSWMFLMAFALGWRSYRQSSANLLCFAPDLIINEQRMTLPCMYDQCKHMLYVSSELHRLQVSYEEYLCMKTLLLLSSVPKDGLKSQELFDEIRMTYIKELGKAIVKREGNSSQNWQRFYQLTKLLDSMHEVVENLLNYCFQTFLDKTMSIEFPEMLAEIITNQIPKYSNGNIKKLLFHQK
In short: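 Translocation of GR-ED fusion to nuclear EA restores b-gal, read by luminescence after 1 h room-temperature detection. Engineered CHO-K1 biosensor cells, 1,000/well, exposed 2 h at 37 C to titrations up to 46 uM final.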

[7] = biological target: Mitogen-activated protein kinase 10 (Mus musculus) (UniProt Q61831); assay: JNK3 AlphaScreen Assay (AID 530); conditions: JNK3 lysate, c-Jun phosphorylation; series mostly up to 57.1 µM;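 further: kinase came from lysate of stimulated human HepG2 cells; signal reports phosphorylation of biotinylated GST-cJun 1-79 at Ser73 with 10 µM ATP; on the % scale 0 is the no-effect control and ±100 the full control effect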
In short: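 Compound titrations were preincubated 15 minutes at room temperature with substrate, antibody and pre-activated JNK3-containing HepG2 lysate. Reactions were started with 10 uM ATP and stopped with EDTA-containing bead buffer for AlphaScreen detection.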

[8] = biological target: 3',5'-cyclic-AMP phosphodiesterase 4B (Homo sapiens) (UniProt Q07343); assay: qHTS Assay for Inhibitors of PDE-IV (AID 607; active means well fitted activation curve with a large enough effect in the main read-out, with a control signal flat, not every such curve was filed as active; further: % of control where 0% means no effect); conditions: HEK293 ACTOne CNG channel cells, membrane potential fluorescence; series mostly up to 22.9 µM
3',5'-cyclic-AMP phosphodiesterase 4B (Homo sapiens), sequence (Q07343 whole entry, looked up): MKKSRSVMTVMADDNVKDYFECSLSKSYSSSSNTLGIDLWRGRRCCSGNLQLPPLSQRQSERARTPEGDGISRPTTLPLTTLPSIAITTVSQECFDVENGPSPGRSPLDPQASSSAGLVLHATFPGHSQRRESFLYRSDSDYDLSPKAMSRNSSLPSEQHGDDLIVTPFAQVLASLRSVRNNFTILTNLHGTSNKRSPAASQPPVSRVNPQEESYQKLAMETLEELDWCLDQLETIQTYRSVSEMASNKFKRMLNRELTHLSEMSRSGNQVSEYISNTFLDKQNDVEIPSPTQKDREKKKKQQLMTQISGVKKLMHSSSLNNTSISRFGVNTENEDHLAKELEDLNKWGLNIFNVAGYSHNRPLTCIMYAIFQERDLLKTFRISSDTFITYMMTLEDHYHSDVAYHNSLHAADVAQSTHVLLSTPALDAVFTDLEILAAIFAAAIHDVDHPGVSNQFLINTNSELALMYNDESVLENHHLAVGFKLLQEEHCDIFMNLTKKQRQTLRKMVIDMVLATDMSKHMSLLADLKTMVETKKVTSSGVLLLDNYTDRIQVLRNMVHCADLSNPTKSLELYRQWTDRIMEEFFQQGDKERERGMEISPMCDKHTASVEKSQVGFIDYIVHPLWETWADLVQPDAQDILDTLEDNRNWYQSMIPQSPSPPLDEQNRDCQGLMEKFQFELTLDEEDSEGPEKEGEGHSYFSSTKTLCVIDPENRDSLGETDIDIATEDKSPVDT
In short: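 Live HEK293 cells with a modified cyclic nucleotide-gated (CNG) channel report intracellular cAMP via membrane-potential dye fluorescence (ex 535/em 590 nm). Endogenous PDE-IV was targeted. Compounds were tested at up to 22.9 uM final; RO 20-1724 100 uM served as control.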

[9] = biological target: Cytochrome P450 2D6 (Homo sapiens) (UniProt P10635); assay: qHTS Assay for Inhibitors and Substrates of Cytochrome P450 2D6 (AID 891; active means well fitted curve in the direction sought with a large enough effect; an effect the other way counts as inactive or inconclusive; further: potency means the concentration at half of the fitted maximal effect; nearly all actives have a fitted effect of over 60% in size); conditions: recombinant CYP2D6, luciferin-ME EGE luminescence; series mostly up to 57.1 µM
Cytochrome P450 2D6 (Homo sapiens), sequence (P10635 whole entry, looked up): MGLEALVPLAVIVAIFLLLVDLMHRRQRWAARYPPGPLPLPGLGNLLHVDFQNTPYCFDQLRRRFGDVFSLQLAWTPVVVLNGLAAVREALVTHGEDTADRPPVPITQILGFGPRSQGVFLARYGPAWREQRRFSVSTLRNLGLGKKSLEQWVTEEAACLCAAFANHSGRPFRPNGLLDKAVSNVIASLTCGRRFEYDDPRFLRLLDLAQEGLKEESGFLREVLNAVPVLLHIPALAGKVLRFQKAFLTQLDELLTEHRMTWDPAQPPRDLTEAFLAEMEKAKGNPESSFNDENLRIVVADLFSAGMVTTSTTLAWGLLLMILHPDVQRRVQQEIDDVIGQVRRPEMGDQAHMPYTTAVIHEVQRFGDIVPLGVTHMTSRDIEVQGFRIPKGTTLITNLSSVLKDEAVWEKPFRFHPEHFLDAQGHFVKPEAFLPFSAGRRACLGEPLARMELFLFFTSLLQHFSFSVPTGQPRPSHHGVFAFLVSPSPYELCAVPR
In short: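 Human CYP2D6 (5 nM) with 30 uM Luciferin-ME EGE (at Km) in 100 mM KPO4, compound preincubated 10 min, then NADPH regeneration system for 60 min at room temperature. Luciferin read by luminescence; normalized to 1.43 uM quinidine.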

[10] = qHTS Assay for Lipid Storage Modulators (AID 1519; calls by dose curve); conditions: Drosophila S3 cells, BODIPY lipid droplet/cell ratio, laser cytometry, cells loaded with oleic acid; for activity change, negative = inhibition: at 57.5 µM (top of the series)
In short: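 Cells seeded at 5,000 per well were treated with compounds over a concentration series and loaded with oleic acid (400 uM, as added). Lipid droplet fluorescence (488 nm excitation, 500-530 nm channel) was read by laser-scanning cytometry and normalized to 20 uM Triacsin C.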

[11] = Primary qHTS for small molecule stabilizers of the endoplasmic reticulum resident proteome: Secreted ER Calcium Modulated Protein (SERCaMP) assay (AID 1508630; active means well fitted curve in the direction sought with a large enough effect; an effect the other way counts as inactive or inconclusive; further: on the % scale 0 is the no-effect control and ±100 the full control effect); conditions: SH-SY5Y GLuc-SERCaMP (Gaussia luciferase released on ER calcium loss) secretion, thapsigargin, luminescence; series mostly up to 38.4 µM
In short: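 GLuc-SERCaMP-expressing SH-SY5Y cells, pretreated 16 h with compound, are challenged with thapsigargin to empty ER calcium stores; after 4 h, coelenterazine is added directly to the medium and luminescence is imaged.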

[12] = biological target: Cytochrome P450 3A4 (Homo sapiens) (UniProt P08684); assay: qHTS Assay for Activators of Cytochrome P450 3A4 (AID 885; active means well fitted curve in the direction sought with a large enough effect; an effect the other way counts as inactive or inconclusive; further: nearly all actives have a fitted effect of over 65% in size); conditions: recombinant CYP3A4, Luciferin-PPXE luminescence, 60 min; series mostly up to 57.1 µM
Cytochrome P450 3A4 (Homo sapiens), sequence (P08684 whole entry, looked up): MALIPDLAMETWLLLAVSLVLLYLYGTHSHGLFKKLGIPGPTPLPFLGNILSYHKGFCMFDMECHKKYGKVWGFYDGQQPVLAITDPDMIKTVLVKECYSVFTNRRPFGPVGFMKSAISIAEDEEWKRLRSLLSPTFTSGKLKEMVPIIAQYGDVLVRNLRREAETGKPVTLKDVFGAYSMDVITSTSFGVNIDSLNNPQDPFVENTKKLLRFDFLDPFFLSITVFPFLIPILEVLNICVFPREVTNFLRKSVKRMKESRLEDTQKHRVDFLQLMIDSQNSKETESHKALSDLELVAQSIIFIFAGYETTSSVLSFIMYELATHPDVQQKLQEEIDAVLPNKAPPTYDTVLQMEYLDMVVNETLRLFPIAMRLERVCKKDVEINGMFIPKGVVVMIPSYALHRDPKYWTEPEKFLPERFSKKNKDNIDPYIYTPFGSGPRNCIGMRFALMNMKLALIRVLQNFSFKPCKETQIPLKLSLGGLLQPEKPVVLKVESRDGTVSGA
In short: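 Quantitative HTS format: compounds preincubated with 20nM human CYP3A4 and Luciferin-PPXE substrate at KM, reaction started by NADPH regeneration, stopped after 60 min, luciferase luminescence read 20 min later.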

[13] = qHTS Assay for Identification of Small Molecule Agonists for Hypoxia Response Element Signaling Pathway (AID 914; active means well fitted activation curve with a large enough effect in the signal ratio, with a control signal flat, not every such curve was filed as active; the % refers to the signal ratio; further: % of control where 0% means no effect); conditions: ME-180 (cervical carcinoma) HRE-bla reporter, beta-lactamase ratio, CoCl2, 17 h; activation: stronger effect = higher value
In short: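 Cells were plated overnight, pin-dosed with compound in a titration series, co-stimulated with EC50 CoCl2 and incubated 17 hours at 37 degrees Celsius. CCF4 substrate was then loaded, and AC50 values came from the 460nm/530nm ratio.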

[14] = biological target: Cytochrome P450 2C19 (Homo sapiens) (UniProt P33261); assay: qHTS Assay for Inhibitors and Substrates of Cytochrome P450 2C19 (AID 899; active means well fitted curve in the direction sought with a large enough effect; an effect the other way counts as inactive or inconclusive; further: potency means the concentration at half of the fitted maximal effect; nearly all actives have a fitted effect of over 60% in size); conditions: recombinant CYP2C19, luciferin-H EGE luminescence; series mostly up to 57.1 µM
Cytochrome P450 2C19 (Homo sapiens), sequence (P33261 whole entry, looked up): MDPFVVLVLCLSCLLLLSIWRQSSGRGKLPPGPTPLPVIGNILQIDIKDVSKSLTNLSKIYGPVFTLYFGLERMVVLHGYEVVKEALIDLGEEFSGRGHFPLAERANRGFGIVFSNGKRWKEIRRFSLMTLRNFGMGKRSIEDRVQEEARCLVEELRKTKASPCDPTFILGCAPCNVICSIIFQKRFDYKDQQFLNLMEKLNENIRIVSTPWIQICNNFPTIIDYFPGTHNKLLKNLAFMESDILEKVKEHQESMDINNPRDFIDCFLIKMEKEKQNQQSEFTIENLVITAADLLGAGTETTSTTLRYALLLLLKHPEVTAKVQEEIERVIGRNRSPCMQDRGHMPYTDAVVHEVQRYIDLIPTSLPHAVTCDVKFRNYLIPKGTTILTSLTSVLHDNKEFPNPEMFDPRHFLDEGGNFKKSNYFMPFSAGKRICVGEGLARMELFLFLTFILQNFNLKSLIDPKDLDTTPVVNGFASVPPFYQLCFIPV
In short: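 Reactions contain 5nM enzyme, 10uM Luciferin-H EGE (KM) and 50mM KPO4; compound preincubates 10 min at 37C, NADPH regeneration starts turnover for 60 min. Luminescence after detection reagent gives activity.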

[15] = measured here: cell count channel max response
[16] = measured here: lipid channel max response

Row | SMILES | Potency [1] | activity change, negative = inhibition [2] | Potency [3] | activity change, negative = inhibition [4] | activity, negative = inhibition [5] | Potency [6] | outcome [7] | Potency [8] | Potency [9] | activity change, negative = inhibition [10] | max response [10, 15] | max response [10, 16] | Potency [11] | Potency [12] | activation [13] | Potency [14]
1 | COc1ccccc1CN1CCC2(CC1)CCN(C(C)=O)CC2 | > 11.4 µM (inactive) | -6.68% (inactive) | inactive | -28.3% (inactive) | 0.91% (inactive) | > 46 µM (inactive) | inactive | inactive | 5.01 µM (active) | 0.897% (inactive) | 3.13% | 3.76% | inactive |  |  | 
2 | CC(C)CN1CC[C@@]2(CCCN(C(=O)c3cnccn3)C2)C1 | > 11.4 µM (inactive) | 6.22% (inactive) | inactive | 13.6% (inactive) | 4.96% (inactive) | > 46 µM (inactive) | inactive | inactive |  | 3.32% (inactive) | 15.7% | 22.3% | inactive | inactive | -0.465% (inactive) | 
3 | O=C(Nc1cccc(F)c1)N1CC[C@@]2(CCCNC2)C1 | > 11.4 µM (inactive) | 2.44% (inactive) | inactive | -0.699% (inactive) | -0.756% (inactive) | > 46 µM (inactive) | inactive | inactive |  | 3.99% (inactive) | -1.25% | 6.61% | inactive | inactive | 0.832% (inactive) | 
4 | CN(C)c1ncc2ncc(=O)n(Cc3ccc(F)cc3)c2n1 | > 11.4 µM (inactive) | -9.88% (inactive) | 3.98 µM (active) | 4.28% (inactive) | -10.9% (inactive) | > 46 µM (inactive) | inactive | inactive |  | 2.54% (inactive) | 6.58% | 11.9% | inactive | inactive |  | 3.16 µM (active)
5 | COC(=O)N1CCC2(CCCN(Cc3ccccc3OC)C2)CC1 | > 11.4 µM (inactive) | -7.44% (inactive) | inactive | -73.7% (active) | -10.7% (inactive) | > 46 µM (inactive) | inactive | inactive | 3.16 µM (active) | -2.47% (inactive) | 15.3% | 15.9% | inactive | inactive |  | 
6 | O=C(c1ccco1)N1CCC2(CC1)CN(Cc1cc(C(F)(F)F)cc(C(F)(F)F)c1)C2 | > 11.4 µM (inactive) | 5.99% (inactive) | inactive | 15.6% (inactive) | 2.41% (inactive) | > 46 µM (inactive) | inactive | inactive | 6.31 µM (active) | -5.85% (inactive) | 13.1% | 7.42% | inactive |  |  | 
7 | COC(=O)N1CCC[C@@]2(CCN(C(c3ccccc3)c3ccccc3)C2)C1 | > 11.4 µM (inactive) | -2.49% (inactive) | 12.6 µM (active) | -6.57% (inactive) | 3.94% (inactive) | > 46 µM (inactive) | inactive |  | 2 µM (active) | -5.11% (inactive) | 6.34% | 4.63% | inactive |  |  | 
8 | Cc1noc(C)c1C(=O)N1CCC[C@@]2(CCN(Cc3ccccc3)C2)C1 | > 11.4 µM (inactive) | -8.33% (inactive) | inactive | 4.21% (inactive) | 3.42% (inactive) | > 46 µM (inactive) | inactive | inactive | 7.94 µM (active) | 2.65% (inactive) | 16.8% | 22.2% | inactive | inactive |  | 
9 | COc1ccccc1CN1CC[C@@]2(CCCN(C(C)=O)C2)C1 | > 11.4 µM (inactive) | -19% (inactive) | inactive | 19.3% (inactive) | 1.39% (inactive) | > 46 µM (inactive) | inactive | inactive | 3.16 µM (active) | 0.807% (inactive) | -2.53% | -1% | inactive |  |  | 
10 | O=C(c1csnn1)N1CCC2(CC1)CCN(c1ccccc1)CC2 | > 11.4 µM (inactive) | -9.9% (inactive) | 15.8 µM (active) | 25.1% (inactive) | 1.19% (inactive) | > 46 µM (inactive) | inactive | inactive |  | 4.25% (inactive) | 1.9% | 6.57% | inactive |  | -15.4% (inactive) | 
11 | N#Cc1cccc(NC(=O)N2CCC3(CC2)CCN(C(=O)c2csnn2)CC3)c1 | > 11.4 µM (inactive) | -16.5% (inactive) | inactive | 11.9% (inactive) | -0.506% (inactive) | > 46 µM (inactive) | inactive | inactive |  | 5.57% (inactive) | 15% | 22.3% | inactive | inactive | -0.636% (inactive) | 
12 | O=C(c1cnccn1)N1CCC2(CC1)CN(c1ccncc1)C2 | > 11.4 µM (inactive) | 4.42% (inactive) | inactive | -19.4% (inactive) | 2.09% (inactive) | > 46 µM (inactive) |  | inactive |  | -0.9% (inactive) | -18.2% | -17.9% | inactive |  |  | 
13 | O=C(Oc1ccccc1)N1CCC[C@@]2(CCN(c3ncccn3)C2)C1 | > 11.4 µM (inactive) | 2.93% (inactive) | 12.6 µM (active) | -0.482% (inactive) | 9% (inactive) | > 46 µM (inactive) | inactive | inactive |  | 4.5% (inactive) | 8.9% | 17.1% | inactive | inactive |  | 2.51 µM (active)
